# According to PubChem BioAssay (NCI):
# About 83,000 compounds went through this panel and 20% of them were active in at least one assay; those are over-represented in the sample as a whole.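 Testing used 96-well plates and a 48-hour single-concentration exposure. Example: -40 means 40% of the starting cells died.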 Unmarked numbers belong to inactive results. Active and inactive are the calls of the source. Rule for the calls: active = growth percent below 10; inactive = the rest.
# Tested on: COLO 205 colon
# Assay: NCI-60 one-dose screen, 48 h (100 = growth as untreated, 0 = no growth, -100 = all killed)
# Conditions: 10 µM unless noted
row,SMILES,growth
1,Cc1[nH]ccc2cc3nc4ccccc4c3cc12,-5.37% (active)
2,NS(=O)(=O)c1ccc(-n2ncc3c(N/N=C/c4ccccc4)ncnc32)cc1,97.5%
3,O=C(C(=O)c1cc(Br)ccc1O)c1cc(Br)ccc1O,100%
4,COc1ccc(-c2cnc(SCC(=O)Nc3ccc(-c4nc5ccccc5s4)cc3)n2-c2ccc(OC)cc2)cc1,112%
5,N#CSCC1CC(O)(c2ccccc2)C(c2ccccc2)C(c2ccc(Cl)cc2)O1 (stereo not given),-98.3% (active)
6,OCc1n(Cc2ccc3ccccc3c2)cc[n+]1Cc1ccc2ccccc2c1,23.1%
7,c1ccc(-c2nc(Nc3nccnn3)c3ccccc3n2)cc1,107%
8,CCOC(=O)/C=C1/SC(=Nc2ccc(C#N)cc2)N(Cc2ccco2)C1=O,50.2%
9,Cc1cnc2nc(-c3ccc(N(C)C)cc3)cn2c1,120%
10,COc1ccc2c(c1)c(CC(=O)[Se]C)c(C)n2C(=O)c1ccc(Cl)cc1,50.1%
11,COc1cc(/C=C/C(=O)C(C(=O)/C=C/c2ccc(OC(=O)CCNc3nnc(C)s3)c(OC)c2)C(=O)CCNc2nnc(C)s2)ccc1OC(=O)CCNc1nnc(C)s1,-26.3% (active)
12,O=C1C2C(C(=O)N1CC[Se][Se]CCN1C(=O)C3C(C1=O)[C@H]1C=C[C@@H]3C1)[C@H]1C=C[C@@H]2C1 (stereo not given in full),-86.6% (active)
13,COc1ccc(OC)c(CCn2cncc2-c2c[nH]c3cc(Br)ccc23)c1,7.59% (active)
14,CN(C)c1ncnc2c1ncn2C1CCCCO1 (stereo not given),98.3%
15,COc1ccc2c(c1)sc1nc(-c3ccc(Br)cc3)cn12,129%
16,O=C(Nc1ccccc1OC(=O)c1ccccc1)c1ccccc1,108%
17,Cc1csc(C#Cc2cncc(O)c2)n1,105%
18,COc1ccc2nc(NC(=O)CN3CCn4c(nnc4C(F)(F)F)C3)sc2c1,109%
19,CCOC(=O)C(Br)=P(c1ccccc1)(c1ccccc1)c1ccccc1,103%
20,C=CCN(/C=C/CN(CC=C)CC=C)CC=C,107%

row,SMILES,growth
1,O=C1NC(=S)S/C1=C\c1cc(Br)ccc1O,95%
2,COc1ccc(C(=O)/C=C/c2cccc(Nc3ccnc4cc(Cl)ccc34)c2)cc1,45.1%
3,CCCCCCCCCCOC(C)=O,116%
4,O=C1C(=O)c2c(nc3ccc(Cl)cn23)-c2ccccc21,-100% (active)
5,CC(=O)OCC(=O)[C@@]1(O)CC[C@H]2[C@@H]3CCC4=CC(=O)CC[C@]4(C)[C@@]3(F)[C@@H](O)C[C@@]21C,97.8%
6,CCc1nn2c(-c3ccc(Cl)cc3C)c(-c3cc(OC)c(OC)c(OC)c3)nc2s1,81.2%
7,COc1cc(/C=C/C(=O)C(C(=O)/C=C/c2ccc(OC(=O)CCNC34CC5CC(CC(C5)C3)C4)c(OC)c2)C(=O)CCNC23CC4CC(CC(C4)C2)C3)ccc1OC(=O)CCNC12CC3CC(CC(C3)C1)C2 (stereo not given),17.7%
8,CN(C)c1ccc(-c2nc3ncc(Br)cc3o2)cc1,81.3%
9,CCCc1n(Cc2ccc3ccccc3c2)cc[n+]1Cc1ccc2ccccc2c1,-66.9% (active)
10,N#Cc1c(-c2ccccc2)cc(-c2ccccc2)n(CCC(=O)O)c1=O,61.2%
11,C=C1CCC2C3(C)COC(c4ccccc4)OC3CCC2(C)C1C/C=C1/C(=O)OCC1OC(C)=O (stereo not given),103%
12,O=C(CNC(=O)c1cccc2ccccc12)Nc1ccccc1Cc1ccccc1,29.4% [5 µM]
13,COC(=O)C1=CCC(n2cnc3c(N)ncnc32)O1 (stereo not given),103%
14,O=C(NC1CCCCC1)c1ccc(Nc2ncnc3c2cnn3-c2ccccc2)cc1,65.4%
15,COc1ccc(-c2cc(-c3cccnc3)nc3sc(C(=O)Nc4ccccc4)c(N)c23)cc1OC,72.6%
16,Clc1ccc(C2=NN(c3ccc(Cl)cc3)C(c3cccc(Nc4ccnc5cc(Cl)ccc45)c3)C2)cc1 (stereo not given),72.8%
17,CCCCN=C(N)c1ccc(OCCSCCOc2ccc(C(N)=NCCCC)cc2)cc1,7.64% (active)
18,C/C(=C\CCc1ccoc1)CC/C=C(\C)CCCC1COC(=O)C1 (stereo not given),109%
19,Oc1c(Cl)cc(Oc2cc(Cl)c(O)c(CN3CCOCC3)c2)cc1CN1CCOCC1,105%
20,CCOC(=O)CCN(c1c(Cl)ssc1=O)C(C)C,115%

# Tested on: DU-145 prostate
# Assay: as above
# Conditions: 10 µM unless noted
row,SMILES,growth
1,Cc1[nH]ccc2cc3nc4ccccc4c3cc12,34.4%
2,NS(=O)(=O)c1ccc(-n2ncc3c(N/N=C/c4ccccc4)ncnc32)cc1,73.1%
3,O=C(C(=O)c1cc(Br)ccc1O)c1cc(Br)ccc1O,67.7%
4,COc1ccc(-c2cnc(SCC(=O)Nc3ccc(-c4nc5ccccc5s4)cc3)n2-c2ccc(OC)cc2)cc1,120%
5,N#CSCC1CC(O)(c2ccccc2)C(c2ccccc2)C(c2ccc(Cl)cc2)O1 (stereo not given),-68.2% (active)
6,OCc1n(Cc2ccc3ccccc3c2)cc[n+]1Cc1ccc2ccccc2c1,84.7%
7,c1ccc(-c2nc(Nc3nccnn3)c3ccccc3n2)cc1,99.5%
8,CCOC(=O)/C=C1/SC(=Nc2ccc(C#N)cc2)N(Cc2ccco2)C1=O,39.2%
9,Cc1cnc2nc(-c3ccc(N(C)C)cc3)cn2c1,109%
10,COc1ccc2c(c1)c(CC(=O)[Se]C)c(C)n2C(=O)c1ccc(Cl)cc1,-7.9% (active)
11,COc1cc(/C=C/C(=O)C(C(=O)/C=C/c2ccc(OC(=O)CCNc3nnc(C)s3)c(OC)c2)C(=O)CCNc2nnc(C)s2)ccc1OC(=O)CCNc1nnc(C)s1,-14.5% (active)
12,O=C1C2C(C(=O)N1CC[Se][Se]CCN1C(=O)C3C(C1=O)[C@H]1C=C[C@@H]3C1)[C@H]1C=C[C@@H]2C1 (stereo not given in full),-46.7% (active)
13,COc1ccc(OC)c(CCn2cncc2-c2c[nH]c3cc(Br)ccc23)c1,63.3%
14,CN(C)c1ncnc2c1ncn2C1CCCCO1 (stereo not given),115%
15,COc1ccc2c(c1)sc1nc(-c3ccc(Br)cc3)cn12,115%
16,O=C(Nc1ccccc1OC(=O)c1ccccc1)c1ccccc1,112%
17,Cc1csc(C#Cc2cncc(O)c2)n1,116%
18,COc1ccc2nc(NC(=O)CN3CCn4c(nnc4C(F)(F)F)C3)sc2c1,106%
19,CCOC(=O)C(Br)=P(c1ccccc1)(c1ccccc1)c1ccccc1,124%
20,C=CCN(/C=C/CN(CC=C)CC=C)CC=C,110%

row,SMILES,growth
1,O=C1NC(=S)S/C1=C\c1cc(Br)ccc1O,105%
2,COc1ccc(C(=O)/C=C/c2cccc(Nc3ccnc4cc(Cl)ccc34)c2)cc1,37%
3,CCCCCCCCCCOC(C)=O,112%
4,O=C1C(=O)c2c(nc3ccc(Cl)cn23)-c2ccccc21,-100% (active)
5,CC(=O)OCC(=O)[C@@]1(O)CC[C@H]2[C@@H]3CCC4=CC(=O)CC[C@]4(C)[C@@]3(F)[C@@H](O)C[C@@]21C,96%
6,CCc1nn2c(-c3ccc(Cl)cc3C)c(-c3cc(OC)c(OC)c(OC)c3)nc2s1,91.7%
7,COc1cc(/C=C/C(=O)C(C(=O)/C=C/c2ccc(OC(=O)CCNC34CC5CC(CC(C5)C3)C4)c(OC)c2)C(=O)CCNC23CC4CC(CC(C4)C2)C3)ccc1OC(=O)CCNC12CC3CC(CC(C3)C1)C2 (stereo not given),-48.8% (active)
8,CN(C)c1ccc(-c2nc3ncc(Br)cc3o2)cc1,99.8%
9,CCCc1n(Cc2ccc3ccccc3c2)cc[n+]1Cc1ccc2ccccc2c1,20.3%
10,N#Cc1c(-c2ccccc2)cc(-c2ccccc2)n(CCC(=O)O)c1=O,81.5%
11,C=C1CCC2C3(C)COC(c4ccccc4)OC3CCC2(C)C1C/C=C1/C(=O)OCC1OC(C)=O (stereo not given),108%
12,O=C(CNC(=O)c1cccc2ccccc12)Nc1ccccc1Cc1ccccc1,48.4% [5 µM]
13,COC(=O)C1=CCC(n2cnc3c(N)ncnc32)O1 (stereo not given),113%
14,O=C(NC1CCCCC1)c1ccc(Nc2ncnc3c2cnn3-c2ccccc2)cc1,54.6%
15,COc1ccc(-c2cc(-c3cccnc3)nc3sc(C(=O)Nc4ccccc4)c(N)c23)cc1OC,54.6%
16,Clc1ccc(C2=NN(c3ccc(Cl)cc3)C(c3cccc(Nc4ccnc5cc(Cl)ccc45)c3)C2)cc1 (stereo not given),96.2%
17,CCCCN=C(N)c1ccc(OCCSCCOc2ccc(C(N)=NCCCC)cc2)cc1,55.3%
18,C/C(=C\CCc1ccoc1)CC/C=C(\C)CCCC1COC(=O)C1 (stereo not given),105%
19,Oc1c(Cl)cc(Oc2cc(Cl)c(O)c(CN3CCOCC3)c2)cc1CN1CCOCC1,101%
20,CCOC(=O)CCN(c1c(Cl)ssc1=O)C(C)C,100%
